Source: PubChem BioAssay (NCATS)
Several values for one entry are separate records, joined by “and”; a condition that tells them apart may be missing. Equal entries are not always repeated. Records with an inconclusive call do not appear. Activity calls are given as the source filed them. The call rests on the fitted dose curve; in most records, active means well fitted curve in the direction sought with a large enough effect; inconclusive means small, poorly fitted or top-dose-only effect, or another doubt; inactive means no such curve, though single readings can be large; an effect the other way counts as inactive or inconclusive.

Legend:
[1] = target: Cellular tumor antigen p53 (Homo sapiens) (UniProt P04637); assay: Primary qHTS for small molecule compounds that upregulate eGFP-tagged delta133p53alpha (in N-terminal) cells. (AID 2060322); conditions: NCI-H358 eGFP-delta133p53alpha fluorescence, 24 h; activation: stronger effect = higher value; further: nearly all actives have a fitted effect of over 75% in size; further: potency means the concentration at half of the fitted maximal effect;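 on activation: 0% = DMSO vehicle and 100% = reference activator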
Sequence of Cellular tumor antigen p53 (Homo sapiens) (P04637 whole entry, looked up): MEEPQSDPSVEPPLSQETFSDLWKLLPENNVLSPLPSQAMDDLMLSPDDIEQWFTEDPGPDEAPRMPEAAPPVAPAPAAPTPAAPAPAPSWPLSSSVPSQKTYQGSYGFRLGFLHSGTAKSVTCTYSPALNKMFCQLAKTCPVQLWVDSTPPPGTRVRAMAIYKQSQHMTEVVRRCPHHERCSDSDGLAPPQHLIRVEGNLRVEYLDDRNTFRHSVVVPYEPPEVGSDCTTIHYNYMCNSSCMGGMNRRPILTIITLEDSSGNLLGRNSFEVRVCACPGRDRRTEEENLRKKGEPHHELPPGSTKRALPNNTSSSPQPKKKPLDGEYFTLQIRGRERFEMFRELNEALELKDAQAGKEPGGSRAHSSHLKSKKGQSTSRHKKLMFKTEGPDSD
Procedure, shortened: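 NCI-H358 cells pre-induced 24 h with 10 ng/ml doxycycline to express N-terminal eGFP-delta133p53alpha, then dosed 24 h at 37C without doxycycline; fixed, Hoechst-stained, GFP intensity by laser scanning cytometry, normalized to DMSO (0%) and 57.5 uM 5-azacytidine (100%).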

[2] = qHTS for Inhibitors of the Aldehyde Dehydrogenase Family (ALDH1A2, ALDH1A3, ALDH2, ALDH3A1) (AID 2061307); conditions: ALDH inhibition qHTS; series mostly up to 50.3 µM; further: nearly all actives have a fitted effect of over 50% in size; on Potency: test system not described further here; potency means the concentration at half of the fitted maximal effect
[3] = target: Aldehyde dehydrogenase, mitochondrial (Homo sapiens) (UniProt P05091); assay: qHTS for Inhibitors of the Aldehyde Dehydrogenase Family (ALDH2) Primary screen (AID 2061308); conditions: ALDH2 enzyme inhibition qHTS, 1536-well; series mostly up to 56 µM; further: nearly all actives have a fitted effect of over 55% in size; further: potency means the concentration at half of the fitted maximal effect
[4] = target: Retinaldehyde dehydrogenase 3 (Homo sapiens) (UniProt P47895); assay: qHTS for Inhibitors of the Aldehyde Dehydrogenase Family (ALDH1A3) Primary screen (AID 2061315); conditions: ALDH inhibition qHTS; series mostly up to 56 µM; further: potency means the concentration at half of the fitted maximal effect
[5] = target: Retinaldehyde dehydrogenase 3 (Homo sapiens) (UniProt P47895); assay: qHTS for Inhibitors of the Aldehyde Dehydrogenase Family (ALDH1A3) Confirmatory screens (AID 2061311); conditions: ALDH inhibition qHTS; series mostly up to 46 µM; further: nearly all actives have a fitted effect of over 60% in size; further: potency means the concentration at half of the fitted maximal effect
[6] = target: Retinal dehydrogenase 2 (Homo sapiens) (UniProt O94788); assay: qHTS for Inhibitors of the Aldehyde Dehydrogenase Family (ALDH1A2) Confirmation screens (AID 2061314); conditions: ALDH1A2 enzyme inhibition qHTS confirmation; series mostly up to 45.9 µM; further: nearly all actives have a fitted effect of over 65% in size; further: potency means the concentration at half of the fitted maximal effect
[7] = target: Aldehyde dehydrogenase 1A1 (Homo sapiens) (UniProt P00352); assay: qHTS for Inhibitors of the Aldehyde Dehydrogenase Family (ALDH1A1) Confirmatory screens (AID 2061316); conditions: ALDH inhibition qHTS; series mostly up to 47.3 µM; further: nearly all actives have a fitted effect of over 65% in size; further: potency means the concentration at half of the fitted maximal effect
[8] = target: Retinaldehyde dehydrogenase 3 (Homo sapiens) (UniProt P47895); assay: qHTS for Inhibitors of the Aldehyde Dehydrogenase Family (ALDH1A3) Validation screen (AID 2061312); conditions: ALDH1A3 enzyme inhibition qHTS validation, fluorescence; series mostly up to 84.7 µM; further: nearly all actives have a fitted effect of over 45% in size; further: potency means the concentration at half of the fitted maximal effect
[9] = BET inhibitor-based combinations targeting novel dependencies in MECOM-rearranged (r) AML: HNT-34 cell line (AID 2202234); conditions: HNT-34 AML viability, CellTiter-Glo luminescence, 48 h; series mostly up to 46 µM; further: nearly all actives have a fitted effect of over 35% in size; further: potency means the concentration at half of the fitted maximal effect
Procedure, shortened: (§1)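 Using pin-tool transfer, drugs were added in 11 doses to cells (500/well), incubated 48 hr, and assessed with CellTiter-Glo. Z-AUC is a mean-centring transformation applied separately to each screened line.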

[10] = BET inhibitor-based combinations targeting novel dependencies in MECOM-rearranged (r) AML: UCSD-AML1 cell line (AID 2202235); conditions: UCSD-AML1 AML cells viability, CellTiter-Glo, 48 h; series mostly up to 46 µM; further: potency means the concentration at half of the fitted maximal effect; nearly all actives have a fitted effect of over 40% in size
Procedure, shortened: as §1

[11] = BET inhibitor-based combinations targeting novel dependencies in MECOM-rearranged (r) AML: AML-191 cell line (AID 2202236; further: nearly all actives have a fitted effect of over 35% in size; further: potency means the concentration at half of the fitted maximal effect); conditions: AML-191 viability, CellTiter-Glo luminescence, 48 h; series mostly up to 46 µM
Procedure, shortened: (§2)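 Viability of cells (500 per well) is scored by luminescent CellTiter-Glo at 48 hr post-dosing. Eleven-point titrations are normalized to DMSO and empty controls and reduced to AUC values.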

[12] = BET inhibitor-based combinations targeting novel dependencies in MECOM-rearranged (r) AML: SET-2 cell line (AID 2202231); conditions: SET-2 AML cells viability, CellTiter-Glo luminescence, 48 h; viability: stronger effect = lower value, concentration not given here;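 further: plate controls were DMSO treated cells for no effect and wells without cells for full effect; nearly all actives have a fitted effect of over 35% in size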
Procedure, shortened: as §2

[13] = BET inhibitor-based combinations targeting novel dependencies in MECOM-rearranged (r) AML: OCI-AML3 cell line (AID 2202232); conditions: CellTiter-Glo luminescence, 48 h; Potency: OCI-AML3 viability; series mostly up to 46 µM;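 further: plate controls were DMSO vehicle wells for no effect and wells without cells for full effect; nearly all actives have a fitted effect of over 35% in size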
Procedure, shortened: as §2

[14] = BET inhibitor-based combinations targeting novel dependencies in MECOM-rearranged (r) AML: MV-4-11 cell line (AID 2202233); conditions: MV-4-11 AML viability, CellTiter-Glo luminescence, 48 h; series mostly up to 46 µM;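 further: plate controls were DMSO for no effect and blank wells for full effect; nearly all actives have a fitted effect of over 45% in size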
Procedure, shortened: as §1

[15] = BET inhibitor-based combinations targeting novel dependencies in MECOM-rearranged (r) AML: AML-194 cell line (AID 2202237;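 further: plate controls were vehicle wells for no effect and wells without cells for full effect; nearly all actives have a fitted effect of over 40% in size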); conditions: AML-194 (MECOM-r AML) viability, CellTiter-Glo, 48 h; series mostly up to 46 µM
Procedure, shortened: as §2

OCC1OC(Oc2cc(O)cc(/C=C/c3ccc(OC4OC(CO)C(O)C(O)C4O)cc3O)c2)C(O)C(O)C1O (configuration not stated)
inactive: activation [1] -9.16% | Potency [3]
active: Potency [2] 10 µM | Potency [4] 4.47 µM

CCOC(=O)c1cnn(-c2ccc(NC(=O)C(Cl)=C(Cl)Cl)cc2)c1C(F)(F)F
inactive: Potency [4]
active: Potency [1] 19 µM | Potency [2] 4.47 µM | Potency [3] 4.47 µM | Potency [5] 7.08 µM | Potency [6] 0.634 µM | Potency [7] 4 µM

NC(=Nc1ccc(CCNCc2cccc(Cl)c2)cc1)c1cccs1
inactive: activation [1] -11.9% | Potency [2] | Potency [3] | Potency [4]

C=CC(C)(O)CC/C=C(\C)C1CC=C(C)C(=O)O1 (configuration not stated)
inactive: activation [1] -9.82% | Potency [2] | Potency [3]
active: Potency [5] 22.5 µM | Potency [4] 14.1 µM

N#Cc1ccc2[nH]cc(CCCCN3CCN(c4ccc5oc(C(N)=O)cc5c4)CC3)c2c1
active: Potency [2] 2.24 µM | Potency [5] 15.8 µM | Potency [6] 15.8 µM
inactive: activation [1] 11.5% | Potency [3] | Potency [8] | Potency [4]

O=C(NCC(=O)N1CCCC1)Nc1ccc2ccccc2c1
inactive: activation [1] -2.86% | Potency [3]
active: Potency [2] 5.04 µM | Potency [5] 1.01 µM | Potency [8] 3.55 µM | Potency [4] 2.82 µM | Potency [7] 7.98 µM

COc1c2c(c(C)c3c1C(=O)OC3)OC1(C)CC(O)C34OC(OC)(CC(O)C3(C)C1C2)OC4(C)C (configuration not stated)
inactive: activation [1] -9.92% | Potency [2] | Potency [3] | Potency [4]

O=C(/C=C/c1ccc(O)c(O)c1)O[C@H]1[C@H](OC2CCCCC2O)O[C@H](CO)[C@@H](O)[C@@H]1O (some centres not stated)
active: Potency [5] 11 µM
inactive: activation [1] 5.36% | Potency [2] | Potency [3]

Cc1cc(N2CCOCC2)cc2[nH]c(-c3c(NC[C@@H](O)c4cccc(Cl)c4)cc[nH]c3=O)nc12
inactive: Potency [2] | Potency [3] | Potency [8] | Potency [4]
active: Potency [1] 21.7 µM and 23.9 µM | Potency [9] 7.42 µM | Potency [10] 0.296 µM | Potency [11] 0.59 µM

C=CC(=O)N1CCN(C(=O)CNc2cc(I)c(Cl)cc2O)CC1
inactive: activation [1] 8.59% | Potency [3]
active: Potency [2] 2.25 µM | Potency [5] 1.79 µM | Potency [8] 7.08 µM | Potency [6] 28.3 µM | Potency [4] 2.82 µM | Potency [7] 2.83 µM

OC[C@H]1O[C@@H](OC(CCCCc2ccc(O)cc2)CCc2ccc(O)cc2)[C@H](O)[C@@H](O)[C@@H]1O (some centres not stated)
inactive: activation [1] -9.92% | Potency [2] | Potency [3]

COc1ccc2c(OC)c3ccoc3nc2c1OC
active: Potency [2] 28.2 µM | Potency [5] 4 µM | Potency [6] 0.896 µM | Potency [7] 2.83 µM
inactive: activation [1] -3.05% | Potency [3]

COC(=O)C1=COC(OC2OC(CO)C(O)C(O)C2O)C2C(COC(=O)/C=C/c3ccc(O)c(O)c3)C(O)C(O)C12 (configuration not stated)
inactive: activation [1] -6.25% | Potency [2] | Potency [3] | Potency [6] | Potency [7]

Clc1ccc2ncc(-c3cccc(NC4CNC4)n3)n2c1
inactive: activation [1] 11% | Potency [2] | Potency [3] | Potency [5] | Potency [4] | viability [12] 115% | Potency [13] | Potency [14] | Potency [9] | Potency [11] | Potency [15]

COc1ccc2c(c1)O[C@H](O[C@@H]1O[C@H](CO)[C@@H](O)[C@H](O)[C@H]1O)C(=O)N2
inactive: activation [1] -12.5% | Potency [2] | Potency [3]
active: Potency [5] 13.9 µM | Potency [4] 6.31 µM

C=C1CC[C@H]2[C@@](C)(CCC(O)[C@@]2(C)CO)[C@@H]1C/C=C(/C(=O)O)C(O)CO (some centres not stated)
inactive: activation [1] -16.1% | Potency [3]

CC(C)(O)C1OC1C1=CC(=O)C2(C)OC2C1O (configuration not stated)
inactive: activation [1] 1.79% | Potency [3]
